# Results as given in the supplement of paper PMC8728848.
# The sample as a whole holds a higher share of the strongest signals than the screen did.
# B1: SP15308B-bot-339-22-339 (Bacteroides ovatus) (protein)
# chain: NEWEDEQYEQYVSFKAPIASGSDGVTTIYVRYKDNGKVTYQLPIIVSGSTVNSQDRDIHIAVDKDTLKTLNIERFSLYRPELWYTEMEEDKYEFPETVHIPAGSCVELLNIDFNLQDIDMLEKWVLPLTIVDDGSYAYQSHPRKNYAKALLKVVPFNNYSGSYTASSMKVYTYINGKPDTNARTTDKRTGYVVDNNSIFFYAGLINEDMDKDMRKKYKINVHFKEDGTLDMKQDDPSNEMEFELIGTPTYSSTSVMDATRPYLERRYVQIMFEYDFQDFTYGGSGTEVIPIKYRVAGSMTLLRNINTQIPDEDQQIEW
# Key:
# Test in all cases: glycan array binding signal (z-score within array); higher = stronger binding
# Conditions in all cases: glycan notation: IUPAC condensed, linker removed
# GalNAc(a1-3)Gal = biological target: GalNAc(a1-3)Gal
# Outline: (§1)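 The Consortium for Functional Glycomics database supplied 3228 glycan arrays, of which those lacking an available protein sequence were dropped. The binding signal, a within-array Z-score, was averaged across arrays of the same protein sequence and across linkers. Negative scores can be read as non-binding.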
# Glc(a1-4)Glc = biological target: Glc(a1-4)Glc
# Outline: as §1
# GlcA(b1-3)Gal = biological target: GlcA(b1-3)Gal
# Outline: as §1
# [1] = biological target: GlcNAc(a1-4)Gal(b1-4)GlcNAc(b1-3)Gal(b1-4)Glc
# Outline: as §1
# [2] = biological target: GlcNAc(a1-6)Gal(b1-4)GlcNAc
# Outline: as §1
# [3] = biological target: GlcNAc(b1-2)[GlcNAc(b1-4)]Man(a1-3)[GlcNAc(b1-4)][GlcNAc(b1-2)[GlcNAc(b1-6)]Man(a1-6)]Man(b1-4)GlcNAc(b1-4)[Fuc(a1-6)]GlcNAc
# Outline: as §1
# [4] = biological target: GlcNAc(b1-4)GlcNAc(b1-4)GlcNAc
# Outline: as §1
# [5] = biological target: GlcNAc(b1-4)GlcNAc(b1-4)GlcNAc(b1-4)GlcNAc(b1-4)GlcNAc
# Outline: as §1
# Neu5Ac(a2-3)Gal = biological target: Neu5Ac(a2-3)Gal
# Outline: as §1
# [6] = biological target: Neu5Ac(a2-3)Gal(b1-3)GlcNAc(b1-2)Man(a1-3)[Neu5Ac(a2-3)Gal(b1-3)GlcNAc(b1-2)Man(a1-6)]Man(b1-4)GlcNAc(b1-4)GlcNAc
# Outline: as §1
# [7] = biological target: Neu5Ac(a2-3)Gal(b1-3)]Neu5Ac(a2-3)Gal(b1-4)]GlcNAc
# Outline: as §1
# [8] = biological target: Neu5Ac(a2-3)Gal(b1-4)GlcNAc(b1-2)[Neu5Ac(a2-3)Gal(b1-4)GlcNAc(b1-4)]Man(a1-3)[GlcNAc(b1-4)][Neu5Ac(a2-3)Gal(b1-4)GlcNAc(b1-2)[Neu5Ac(a2-3)Gal(b1-4)GlcNAc(b1-6)]Man(a1-6)]Man(b1-4)GlcNAc(b1-4)GlcNAc
# Outline: as §1
# [9] = biological target: Neu5Ac(a2-3)Gal(b1-4)GlcNAc(b1-3)Gal(b1-4)GlcNAc(b1-3)GalNAc
# Outline: as §1
# [10] = biological target: Neu5Ac(a2-3)Gal(b1-4)[Fuc(a1-3)]GlcNAc(b1-3)GalNAc
# Outline: as §1
# [11] = biological target: Neu5Ac(a2-3)[GalNAc(b1-4)]Gal(b1-4)Glc
# Outline: as §1
# [12] = biological target: Neu5Ac(a2-6)Gal(b1-4)GlcNAc(b1-2)Man(a1-3)[Gal(b1-4)GlcNAc(b1-2)Man(a1-6)]Man(b1-4)GlcNAc(b1-4)GlcNAc
# Outline: as §1
# [13] = biological target: Neu5Ac(a2-6)Gal(b1-4)GlcNAc(b1-2)Man(a1-3)[Neu5Ac(a2-6)Gal(b1-4)GlcNAc(b1-2)Man(a1-6)]Man(b1-4)GlcNAc(b1-4)[Fuc(a1-6)]GlcNAc
# Outline: as §1
# [14] = biological target: Neu5Ac(a2-6)Gal(b1-4)GlcNAc(b1-2)Man(a1-6)Man(b1-4)GlcNAc(b1-4)GlcNAc
# Outline: as §1
# [15] = biological target: Neu5Ac(a2-6)Gal(b1-4)GlcNAc(b1-2)[Neu5Ac(a2-6)Gal(b1-4)GlcNAc(b1-6)]Man(a1-6)[Neu5Ac(a2-6)Gal(b1-4)GlcNAc(b1-2)Man(a1-3)][GlcNAc(b1-4)]Man(b1-4)GlcNAc(b1-4)GlcNAc
# Outline: as §1
# [16] = biological target: Neu5Ac(a2-6)Gal(b1-4)GlcNAc(b1-3)Gal(b1-4)GlcNAc(b1-3)Gal(b1-4)GlcNAc(b1-2)Man(a1-3)[Neu5Ac(a2-6)Gal(b1-4)GlcNAc(b1-3)Gal(b1-4)GlcNAc(b1-3)Gal(b1-4)GlcNAc(b1-2)Man(a1-6)]GalNAc
# Outline: as §1
# [17] = biological target: Neu5Ac(a2-6)Gal(b1-4)GlcNAc(b1-3)GalNAc
# Outline: as §1
# [18] = biological target: Neu5Ac(a2-6)GalNAc(b1-4)GlcNAc6S
# Outline: as §1
# [19] = biological target: Neu5Ac(a2-8)Neu5Ac(a2-3)[Gal(b1-3)GalNAc(b1-4)]Gal(b1-4)Glc
# Outline: as §1
# [20] = biological target: Neu5Ac(a2-8)Neu5Ac(a2-8)Neu5Ac(a2-3)Gal(b1-4)Glc
# Outline: as §1
# [21] = biological target: Neu5Gc(a2-3)Gal(b1-3)GlcNAc
# Outline: as §1
# [22] = biological target: Neu5Gc(a2-8)Neu5Gc(a2-3)Gal(b1-4)GlcNAc
# Outline: as §1
binder,measurement,setting,value
B1,glycan array binding signal (z-score),GalNAc(a1-3)Gal,3.52
same,glycan array binding signal (z-score),Glc(a1-4)Glc,0.066
same,glycan array binding signal (z-score),GlcA(b1-3)Gal,0.229
same,glycan array binding signal (z-score),[1],-0.022
same,glycan array binding signal (z-score),[2],-0.154
same,glycan array binding signal (z-score),[3],-0.263
same,glycan array binding signal (z-score),[4],-0.544
same,glycan array binding signal (z-score),[5],-0.482
same,glycan array binding signal (z-score),Neu5Ac(a2-3)Gal,-0.692
same,glycan array binding signal (z-score),[6],-0.211
same,glycan array binding signal (z-score),[7],-0.519
same,glycan array binding signal (z-score),[8],-0.547
same,glycan array binding signal (z-score),[9],-0.308
same,glycan array binding signal (z-score),[10],2.38
same,glycan array binding signal (z-score),[11],-0.526
same,glycan array binding signal (z-score),[12],0.001
same,glycan array binding signal (z-score),[13],1.73
same,glycan array binding signal (z-score),[14],-0.086
same,glycan array binding signal (z-score),[15],-0.729
same,glycan array binding signal (z-score),[16],0.664
same,glycan array binding signal (z-score),[17],-0.409
same,glycan array binding signal (z-score),[18],-0.231
same,glycan array binding signal (z-score),[19],-0.005
same,glycan array binding signal (z-score),[20],-0.189
same,glycan array binding signal (z-score),[21],-0.652
same,glycan array binding signal (z-score),[22],-0.454
